From PubChem BioAssay AID1508600 (Functional Genomics Laboratory (NCATS/FGL), 2020)
The campaign covered roughly 53,000 sequences. About 3,700 (7%) were called active. The entries come from a sample that favours actives as a whole. A number with no mark means an inactive call.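 Rule for the calls: active = gene knockdowns whose robust z-score for IL-1 alpha signal is at least 2 or at most -2, so actives lie on both sides; inactive = the rest.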

Assay: Components of the Cytosolic LPS Sensing Pathway: Gene Identification via Genome-wide siRNA Screen;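 note: robust z of the log signal after scaling to non-targeting control siRNA wells of the plate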
Conditions: RAW264.7 macrophages, IL-1a HTRF, actives lie on both sides, screened at 100 nM (by protocol), cells primed 5 h with Pam3CSK4 first
Procedure, shortened: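 Supernatant IL-1a by HTRF from RAW264.7 cells primed with Pam3CSK4 (5 hours) and transfected with LipidA (24 hour) after 48h siRNA knockdown at 100 nM; cell viability checked with CellTiter-Glo.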

In order of rising z-score:
1. GGACUGUACAGUGGCAUUATT against Cd70  -1.69
2. GCUGUUCUGCAAAACUGGATT against Rbpms  -1.36
3. GCUGAAUGGAAGGAAGUUGTT against Wdr83os  -1.32
4. GGAAGUUCCACGUUAUUGUTT against Eif2b2  -1.3
5. GGUGGAAGCACUCAAUAAGTT against Pik3cb  -1.24
6. GUGUAUCCCAGGCUAUCACTT against Vmn1r19  -1.17
7. GCGAUUUCACACCAUCACATT against Rab10  -1.03
8. GGAGAUGCUAGAAAUUGUGTT against Hpca  -0.909
9. GCACAUCGGCCUUAAGUCATT against Supt4a  -0.833
10. GGCGUAAACAUGGUGUGCATT against Taok3  -0.807
11. GGACAUUUUAGUUGUCUUGTT against Slc38a4  -0.607
12. GGUAGAGAGACUGUAAUUATT against Ppp2r1b  -0.598
13. CCUCUGCUACUCUUAUUGUTT against Ttn  -0.523
14. GGUGAUAGUACUGUCAGCCTT against Olfr1225  -0.517
15. GCCAGUUAUCACUUAACCCTT against Cmc1  -0.514
16. GGACACAAGGUCGCCAUCUTT against Tcf7l1  -0.502
17. GUAUUAAGACCAAACAGAUTT against Olfr623  -0.497
18. GGUGCUGGAUGAAUUUGGGTT against Zp1  -0.416
19. GCUCAUGUCUUAUUUGGAUTT against Klhl15  -0.393
20. GGAAGGAGGGUAUGUGGUUTT against Lgals9  -0.346
21. GCUGCUCUGCUAUAAGUAUTT against Kptn  -0.269
22. GCUAUGCAAAUGGUGUCAATT against Fcnb  -0.147
23. GGGAUAUGUGACUAUGUUATT against Slc5a7  -0.138
24. GCUGUUUUGUCUCCAGCCCTT against Zbtb20  -0.118
25. GCUCUAUAGUGACCAAUGUTT against Gcgr  -0.072
26. GGAAAUCGAUAGUUUCUUCTT against Olfr1302  -0.0687
27. CCCUUACUUAGUCUCCACUTT against Olig1  -0.025
28. GCUGAGAAUCGUUUAAAUGTT against Ugt2a3  0.00662
29. GGCGAUCCUUACUCCAAUGTT against Zfp90  0.143
30. GCAUGUCGCCUUGAAAUUATT against Cpne4  0.202
31. GGUCAGAAAAGUAUGUUGGTT against Naip5  0.208
32. GGACCACCGUGAUCAACAUTT against Ifitm2  0.215
33. GGAACCUUCAGAGCGACUUTT against Trib3  0.224
34. AUACGAUUUUUGUACUGCUTT against Defa4  0.305
35. GGUUCAAUUCAAGUCUUUATT against Olfr195  0.339
36. GGAACAAGAACAAGUUGAGTT against Spa17  0.389
37. CCGAAGUGCCAUGCCAUUUTT against Pdlim1  0.399
38. GGCAAGGAGGAUGACAAAATT against Rnf113a2  0.416
39. GGCCUACAGCUGGAAAGAATT against Chrm1  0.418
40. GGAUAUACACAACAGGCACTT against Tceal9  0.422
41. GGAAGACUUUGAAUACCACTT against Slc4a2  0.457
42. GGAGACACAUAGGUGUAAATT against H2-T23  0.458
43. GGAAUGGACCUCAAAAUUGTT against Vmp1  0.532
44. GCCAGGUGUGGUGACUCAUTT against Tprkb  0.584
45. CCAUCUAUGGUAUGGAGCGTT against Abcg4  0.606
46. GACCUUCGUUAGCAUUACGTT against Pfn1  0.65
47. GCUAAUUGUUCACUAAAGGTT against 1700029H14Rik  0.655
48. GGUGCUUCUCUAAGAUAAUTT against Ddias  0.776
49. UACUCGUGGUGUUUGCAAGTT against Olfr1154  0.873
50. GUAAUUCACAGCCUCUCCGTT against Pitx3  1.03
51. GCACCAUCGACUAAUCAAATT against 1700029J07Rik  1.12
52. GGAGUUUAUGAAAUUCAACTT against Fcgrt  1.34
53. GGUGAGAUGGUUCAACAUGTT against Olfr77  1.7
54. GGAUCCAAGGCAAAGAUGUTT against Fto  1.73
55. GCUCACUUGUAGUGCUUUATT against Arf2  1.88

In the case of GCCACUACCGAUUUUCCCUTT against Lctl, the z-score is reported as -2.29 (active).
In the case of CCGUUUUCGCUUUGAGAAATT against Smarcad1, the z-score is reported as 4.47 (active).
With GGACUUGAACAACUUACAATT against Plcb1 the z-score was 2.37 (active).
In the case of CCCAAUCGGUUAAUUGUUGTT against Vcp, the z-score is reported as -2.37 (active).
In the case of GGAUGAAGAAGAUGAAGAUTT against Prepl, the z-score is reported as -2.62 (active).
For GCAAACUGCCCUCUUUGUGTT against Olfr1024, the z-score was 2.54 (active).
For GGUGGAAGCAAGAGAAAAUTT against Tnp1, the z-score was 2.03 (active).
With GCACAUUUAUCCCGGUGUATT against Pnpla2 the z-score was -2.01 (active).
In the case of GGUUAUCAUGAGGCCUUGGTT against Olfr1339, the z-score is reported as -2.38 (active).
With GCCACGAUAAUUCAGGAGUTT against Aurkc the z-score was 2.27 (active).
In the case of CGCCAAUGUGAUUAAACUATT against Mak, the z-score is reported as 2.01 (active).
In the case of GGACAUGUGUAAAUAAUCATT against En2, the z-score is reported as 3.4 (active).
In the case of GGUGUUAUCAGAAUUCAGATT against Cars, the z-score is reported as 2.6 (active).
In the case of GGAUGAUUUAUGGUUACUGTT against Vmn1r80, the z-score is reported as 2.01 (active).
